The values below come from PubChem BioAssay (NCATS).

Structures are written as SMILES. Values joined by “and” are separate entries in the source; they are usually repeats but may differ in a detail not shown here. Equal values may be shown once. Values without a mark were called inactive. Results filed as inconclusive are left out. Active and inactive are the calls of the source. Unless noted, calls follow the shape of the dose curve; as a rule, active = well fitted curve in the direction sought with a large enough effect; inconclusive = small, poorly fitted or top-dose-only effect, or another doubt; inactive = no such curve, though single readings can be large; an effect the other way counts as inactive or inconclusive. Some results are limits rather than exact numbers.

The nature of assay [1]: Cell Viability - Jurkat (AID 426;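 active = dose-dependent loss of cell ATP signal giving a full or clear fitted curve, ranked by lower potency value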;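 also: potency is read from the fitted curve at half-maximal effect; cells exposed to compound for 40 hours at 37 °C before ATP read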). The settings on record: qHTS. In a few lines: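 Seed 5000 Jurkat E6-1 cells/well; add compound; incubate 40 hr at 37 °C; add CellTiter-Glo; wait 20 min at room temperature; read luminescence. Fit concentration-response with Hill equation for AC50.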
A short description of assay [2]: Cell Viability - NIH 3T3 (AID 541).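 Also: cells exposed to compound for 40 hours; plate controls were DMSO alone for no effect and tamoxifen positive control for full effect; nearly all actives have a fitted effect of over 25% in size.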 The settings on record: NIH 3T3 cell viability, qHTS; activity change, negative = cytotoxicity: at 92.2 µM (top of the series). In a few lines: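 AC50 values reflect concentration-dependent loss of intracellular ATP in NIH 3T3 cells after 40 hr treatment in complete culture medium, quantified by luciferase-based luminescence.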
(In general: Quantitative high-throughput screening tests each substance at several concentrations.)

The nature of assay [3]: Cellular Toxicity (caspase-3) BJ (AID 658).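 Also: 0% = DMSO basal and 100% = 10 µM staurosporine.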 Particulars: BJ fibroblasts, luminescence; Potency: caspase-3 activation; series mostly up to 91.7 µM. The procedure, abridged:
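Luminescent aminoluciferin-substrate cleavage reports caspase 3/7 activity in normal human BJ fibroblasts after 16 hr compound exposure at 37 °C. Normalized to DMSO (basal) and 10 uM staurosporine (100%); AC50 from Hill fit of concentration-response.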

Assay [4] deals with Estrogen receptor (Homo sapiens) (UniProt P03372). Kind of assay: qHTS assay for small molecule antagonists of estrogen receptor alpha signaling (AID 588513; active = well fitted curve in the direction sought with a large enough effect in the signal ratio, with a control signal flat, not every such curve was filed as active; the % refers to the signal ratio; also: % is scaled to controls: 0 for no effect and ±100 for the full control effect). Particulars: ER-alpha-UAS-bla HEK293, beta-lactamase ratio, antagonist mode; series mostly up to 76.9 µM. The procedure, abridged: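 Beta-lactamase reporter, antagonist mode, HEK 293 GripTite cells; 0.5nM E2 stimulus, 18 h, 37 C; CCF4 dye 2 h RT; fluorescence. IC50 and efficacy from Hill fits, normalized to E2 and DMSO.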

The target in assay [5] is Vitamin D3 receptor (Homo sapiens) (UniProt P11473). In words: qHTS assay for small molecule antagonists of vitamin D receptor signaling (AID 588541; calls by dose curve;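 also: receptor activated by calcitriol during compound treatment; % is scaled to controls: 0 for no effect and ±100 for the full control effect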). Particulars: HEK293T VDR-UAS-bla, beta-lactamase ratio, antagonist mode; series mostly up to 76.7 µM. The procedure, abridged:
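VDR-UAS-bla HEK293T cells (2000/well, 2% charcoal-stripped FBS) were treated with titrated compounds plus 1-alpha,25-dihydroxyvitamin D3 (50 nM or 3 nM final) for 16 h at 37 C. CCF4 beta-lactamase fluorescence was read; Hill fits gave IC50.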

For assay [6] the target is unchanged. In words: qHTS assay for small molecule agonists of vitamin D receptor signaling (AID 588543; calls by dose curve;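 also: 0% = DMSO basal and 100% = reference agonist control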). Particulars: HEK293T VDR-UAS-bla, beta-lactamase ratio, 16 h; series mostly up to 76.8 µM. In a few lines:
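β-lactamase reporter, VDR-UAS-bla HEK293T, agonist mode. Cells plated 5 h at 37 °C, compound titration 16 h at 37 °C, CCF4 dye 2 h RT, ratio 460/530 nm. Hill fit → EC50, efficacy vs 50 nM 1α,25-(OH)2D3.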

The nature of assay [7]: qHTS assay for small molecule activators of the p53 signaling pathway (AID 651743; active = well fitted activation curve with a large enough effect in the signal ratio, not every such curve was filed as active; the % refers to the signal ratio; also: % of control where 0% means no effect). Particulars: HCT-116 p53RE-bla, beta-lactamase FRET ratio, 16 h; activation: active compounds read high. The procedure, abridged: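 p53RE-bla HCT-116 cells with a stably integrated beta-lactamase reporter under p53 response elements were plated, rested 5 hours at 37 C/5% CO2, then exposed to compounds in DMSO for 16 hours at 37 C. LiveBLAzer B/G FRET substrate was read after 2 hours at room temperature.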

For assay [8], the target named is Nuclear receptor ROR-gamma (Homo sapiens) (UniProt P51449). In words: qHTS assay for small molecule antagonists of the retinoid-related orphan receptor gamma (ROR-gamma) signaling pathway (AID 651802). Also: % is scaled to controls: 0 for no effect and ±100 for the full control effect; nearly all actives have a fitted effect of over 60% in size. Particulars: ROR-gamma antagonist cell reporter assay; series mostly up to 92.2 µM. In a few lines:
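Antagonism is scored as a fall in luminescence from a RORE-luciferase reporter in CHO cells expressing ROR under a TET-inducible promoter, measured 16hr after doxycycline induction in the presence of compound.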

Assay [9] in a line: qHTS assay for small molecule antagonists of the retinoid-related orphan receptor gamma (ROR-gamma) signaling pathway - cell viability counter screen (AID 720652; active = well fitted curve in the direction sought with a large enough effect in the repeat runs; an effect the other way counts as inactive or inconclusive;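 also: compound exposure lasted 16 hr before ATP read; % is scaled to controls: 0 for no effect and ±100 for the full control effect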). The settings on record: RORgamma reporter cell line viability counter screen; series mostly up to 92.2 µM. The procedure, abridged: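 Cytotoxicity is quantified via intracellular ATP (CellTiter-Glo luminescence) in doxycycline-induced CHO ROR response element-luciferase reporter cells treated with compound for 16 hr at 37 C, 5% CO2.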

The nature of assay [10]: qHTS assay for small molecule activators of the human pregnane X receptor (PXR) signaling pathway (AID 720659; call rule not given here; also: 0% is about no effect). The settings on record: DPX-2 HepG2 CYP3A4-luciferase, 24 h; series mostly up to 92.3 µM.
Assay [11] is described as follows: Cellular Toxicity (caspase-3) Mesangial (AID 660).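 Also: combined caspase 3 and 7 activity read by Caspase-Glo luminescence; cells exposed to compound for 16 h before the caspase read.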 The settings on record: mesangial cells, normalized: DMSO 0%, 100 µM tamoxifen 100%; series mostly up to 91.7 µM. In a few lines:
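Concentration-response qHTS: compound-induced rise in caspase 3/7 luminescence in human mesangial cells after 16 h, normalized to DMSO and 100 uM tamoxifen controls.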

Assay [12] is described as follows: Cellular Toxicity (caspase-3) H-4-II-E (AID 663).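 Also: cells exposed to compound for 16 hr before readout.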 The settings on record: H-4-II-E rat hepatoma; Potency: caspase-3 activation; series mostly up to 92.2 µM. In a few lines:
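Luminescence from caspase-cleaved aminoluciferin substrate, read 20 min after reagent addition, reports caspase 3/7 activation in rat H-4-II-E cells after 16 hr compound exposure. Normalized to DMSO (basal) and 100 uM tamoxifen (100%); AC50 from Hill fits.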

In assay [13] the target is Cytochrome P450 3A4 (Homo sapiens) (UniProt P08684). Kind of assay: qHTS Assay for Inhibitors and Substrates of Cytochrome P450 3A4 (AID 884). Also: % is scaled to controls: 0 for no effect and ±100 for the full control effect; nearly all actives have a fitted effect of over 50% in size. Particulars: recombinant CYP3A4, Luciferin-PPXE luminescence; series mostly up to 57.1 µM. In a few lines:
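20 nM human CYP3A4 with 25 uM Luciferin-PPXE (at KM) in 200 mM KPO4, preincubated 10 min with compound; NADPH regeneration started a 60 min RT reaction. Luciferin detected by luminescence, normalized to 57 uM ketoconazole as full inhibition.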

For assay [14], the target named is Peroxisome proliferator-activated receptor delta (Homo sapiens) (UniProt Q03181). In words: qHTS assay for small molecule antagonists of peroxisome proliferator-activated receptor delta signaling (AID 588535; active = well fitted inhibition curve with a large enough effect in the signal ratio, with a control signal flat, not every such curve was filed as active; the % refers to the signal ratio). The settings on record: HEK293T PPARd-UAS-bla, beta-lactamase FRET ratio, 18 h; series mostly up to 76.7 µM. In a few lines:
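GeneBLAzer PPAR-delta-UAS-bla HEK293T cells in medium with 2% charcoal/dextran FBS were preincubated 5 hrs at 37 C, then given compounds, incubated 18 hrs at 37 C, and read by CCF4 beta-lactamase fluorescence; IC50 from Hill fits.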

Assay [15] has as its target Peroxisome proliferator-activated receptor gamma (Homo sapiens) (UniProt P37231). Kind of assay: qHTS assay for small molecule agonists of peroxisome proliferator-activated receptor gamma signaling (AID 588536; active = well fitted curve in the direction sought with a large enough effect in the signal ratio, with a control signal flat, not every such curve was filed as active; the % refers to the signal ratio;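 also: 0% = DMSO basal wells and 100% = rosiglitazone at 2 µM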). The settings on record: HEK293 PPARg-UAS-bla, beta-lactamase ratio, 16 h, percent of rosiglitazone response, DMSO as zero; series mostly up to 76.7 µM. In a few lines: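 PPAR-gamma-UAS-bla HEK293 cells in medium with 1% charcoal/dextran-treated FBS were exposed to compounds for 16 h at 37 C. Beta-lactamase activity was read with CCF4 substrate (405 nm excitation, 460/530 nm emission).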

A short description of assay [16]: qHTS assay for small molecule agonists of the antioxidant response element (ARE) signaling pathway (AID 651741; active = well fitted activation curve with a large enough effect in the signal ratio; the % refers to the signal ratio; also: potency is read from the fitted curve at half-maximal effect; as to activation: % of control where 0% means no effect). The settings on record: HepG2 ARE-bla reporter, beta-lactamase FRET ratio, 16 h; series mostly up to 96 µM. In a few lines:
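ARE-bla HepG2 cells (beta-lactamase reporter under ARE control) were plated at 2,000 cells/well, preincubated 5 h at 37 C/5% CO2, then treated with DMSO-dissolved compounds for 16 h at 37 C; LiveBLAzer B/G FRET substrate added, fluorescence read after 2 h at room temperature.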

The nature of assay [17]: qHTS assay for small molecule activators of the nuclear factor-kappa B (NF-kB) signaling pathway (AID 651749; active = well fitted activation curve with a large enough effect in the signal ratio; the % refers to the signal ratio; also: % of control where 0% means no effect). The settings on record: NF-kB-bla ME-180 cells, beta-lactamase FRET ratio, 16 h; active compounds read high. The procedure, abridged:
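ME-180 cells stably carrying a beta-lactamase reporter under an NF-kB response element were exposed to compound or DMSO vehicle for 16 hr at 37C, 5% CO2. Pathway activation was read by FRET, since reporter expression disrupts FRET.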

Assay [18] concerns the target Tumor necrosis factor (Homo sapiens) (UniProt P01375). Kind of assay: qHTS assay to identify small molecules that stimulate Tumor Necrosis Factor-alpha (TNF-alpha) secretion (AID 651757; active = well fitted curve in the direction sought with a large enough effect in the signal ratio; the % refers to the signal ratio; also: 0% is about no effect). The settings on record: Human cells, HTRF 665/615 ratio; series mostly up to 92.2 µM. In a few lines: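 Secreted TNF-alpha from compound-treated THP-1 cells (17 hrs, 37 C) was quantified with a homogeneous time-resolved fluorescence antibody assay.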

A short description of assay [19]: Cellular Toxicity (caspase-3) SHSY5Y (AID 657). The settings on record: SH-SY5Y caspase-3 activation; series mostly up to 91.7 µM. The procedure, abridged: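 Luminescent caspase-3/7 readout (aminoluciferin release) in SH-SY5Y cells after 16 h compound exposure in complete medium. Activity scaled between DMSO basal and 10 uM staurosporine as 100%; concentration-response fitted to Hill equation for AC50.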

Assay [20] deals with Estrogen receptor (Homo sapiens) (UniProt P03372). Kind of assay: qHTS assay for small molecule agonists of estrogen receptor alpha signaling (AID 588514; calls by dose curve;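 also: 0% = vehicle only and 100% = reference agonist; nearly all actives have a fitted effect of over 70% in size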). The settings on record: ER-alpha-UAS-bla HEK293, beta-lactamase ratio, 18 h; series mostly up to 76.8 µM. In a few lines:
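Reporter-gene assay. […] controls beta-lactamase in HEK 293 GripTite cells; after 18 hrs with compound, CCF4 substrate is added for 2 hrs and fluorescence is read.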

Vitamin D3 receptor (Homo sapiens), sequence (P11473 whole entry, looked up): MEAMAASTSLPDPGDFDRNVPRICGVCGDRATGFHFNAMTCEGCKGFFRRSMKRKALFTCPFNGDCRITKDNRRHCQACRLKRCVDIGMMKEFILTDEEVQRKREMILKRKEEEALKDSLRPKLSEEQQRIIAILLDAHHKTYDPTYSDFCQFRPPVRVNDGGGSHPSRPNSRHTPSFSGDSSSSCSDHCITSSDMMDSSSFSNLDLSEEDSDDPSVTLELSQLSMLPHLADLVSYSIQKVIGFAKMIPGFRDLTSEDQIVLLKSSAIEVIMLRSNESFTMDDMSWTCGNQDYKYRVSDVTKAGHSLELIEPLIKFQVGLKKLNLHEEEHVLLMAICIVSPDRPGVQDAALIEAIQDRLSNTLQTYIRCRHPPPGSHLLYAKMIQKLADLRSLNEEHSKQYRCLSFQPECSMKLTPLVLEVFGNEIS
Estrogen receptor (Homo sapiens), sequence (P03372 whole entry, looked up): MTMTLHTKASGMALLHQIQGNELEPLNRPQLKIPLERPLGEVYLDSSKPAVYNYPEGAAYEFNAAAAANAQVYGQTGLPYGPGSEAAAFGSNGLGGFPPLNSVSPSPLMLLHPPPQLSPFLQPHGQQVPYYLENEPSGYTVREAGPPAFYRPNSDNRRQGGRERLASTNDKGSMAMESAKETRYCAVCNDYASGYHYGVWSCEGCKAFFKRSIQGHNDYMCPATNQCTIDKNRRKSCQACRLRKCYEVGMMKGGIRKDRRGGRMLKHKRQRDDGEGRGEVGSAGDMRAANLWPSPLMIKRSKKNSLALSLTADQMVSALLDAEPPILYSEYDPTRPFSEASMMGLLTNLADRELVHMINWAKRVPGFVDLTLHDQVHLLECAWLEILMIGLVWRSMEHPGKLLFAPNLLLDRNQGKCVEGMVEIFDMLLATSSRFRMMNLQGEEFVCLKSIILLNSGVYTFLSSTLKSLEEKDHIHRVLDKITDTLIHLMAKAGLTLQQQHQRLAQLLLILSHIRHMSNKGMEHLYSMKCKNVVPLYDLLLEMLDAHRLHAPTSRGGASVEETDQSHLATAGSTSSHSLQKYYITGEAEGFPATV
Peroxisome proliferator-activated receptor gamma (Homo sapiens), sequence (P37231 whole entry, looked up): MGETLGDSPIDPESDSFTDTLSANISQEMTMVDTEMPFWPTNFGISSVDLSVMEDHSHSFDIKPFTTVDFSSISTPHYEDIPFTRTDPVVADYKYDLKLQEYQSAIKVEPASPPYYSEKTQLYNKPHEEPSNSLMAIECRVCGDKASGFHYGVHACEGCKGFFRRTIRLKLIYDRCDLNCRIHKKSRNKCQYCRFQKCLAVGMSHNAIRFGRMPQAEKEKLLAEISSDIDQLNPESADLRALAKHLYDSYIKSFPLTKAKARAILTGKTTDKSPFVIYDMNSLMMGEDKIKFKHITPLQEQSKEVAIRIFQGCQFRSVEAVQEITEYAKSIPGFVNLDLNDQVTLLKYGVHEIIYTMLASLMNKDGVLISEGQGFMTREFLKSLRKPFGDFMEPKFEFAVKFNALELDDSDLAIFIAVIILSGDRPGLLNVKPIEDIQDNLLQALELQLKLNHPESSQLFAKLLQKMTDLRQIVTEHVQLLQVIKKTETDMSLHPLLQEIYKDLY
Peroxisome proliferator-activated receptor delta (Homo sapiens), sequence (Q03181 whole entry, looked up): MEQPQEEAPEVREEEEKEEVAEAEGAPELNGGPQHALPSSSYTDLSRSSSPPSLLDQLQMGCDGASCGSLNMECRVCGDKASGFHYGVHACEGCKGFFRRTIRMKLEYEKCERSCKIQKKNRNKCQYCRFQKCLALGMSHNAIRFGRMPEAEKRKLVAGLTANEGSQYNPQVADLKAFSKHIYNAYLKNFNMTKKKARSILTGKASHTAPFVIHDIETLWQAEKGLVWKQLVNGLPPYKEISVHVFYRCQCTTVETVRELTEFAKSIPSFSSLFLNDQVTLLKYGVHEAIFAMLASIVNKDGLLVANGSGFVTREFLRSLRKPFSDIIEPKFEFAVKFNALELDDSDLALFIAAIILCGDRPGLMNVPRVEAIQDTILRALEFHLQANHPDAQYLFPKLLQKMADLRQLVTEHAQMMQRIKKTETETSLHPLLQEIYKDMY
Nuclear receptor ROR-gamma (Homo sapiens), sequence (P51449 whole entry, looked up): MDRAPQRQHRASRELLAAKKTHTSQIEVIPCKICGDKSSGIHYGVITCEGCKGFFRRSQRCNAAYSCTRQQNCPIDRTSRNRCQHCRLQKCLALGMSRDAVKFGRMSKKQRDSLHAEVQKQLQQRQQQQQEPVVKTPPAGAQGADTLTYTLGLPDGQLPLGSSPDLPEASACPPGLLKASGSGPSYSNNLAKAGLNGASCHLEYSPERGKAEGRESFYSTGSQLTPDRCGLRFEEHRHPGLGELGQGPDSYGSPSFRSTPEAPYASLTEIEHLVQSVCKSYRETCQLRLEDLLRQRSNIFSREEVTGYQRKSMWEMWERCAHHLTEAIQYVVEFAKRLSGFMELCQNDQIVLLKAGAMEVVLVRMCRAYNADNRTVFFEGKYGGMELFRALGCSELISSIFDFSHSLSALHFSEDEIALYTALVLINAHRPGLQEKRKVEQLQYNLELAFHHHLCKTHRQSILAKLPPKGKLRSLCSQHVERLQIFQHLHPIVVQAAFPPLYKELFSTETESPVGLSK
Tumor necrosis factor (Homo sapiens), sequence (P01375 whole entry, looked up): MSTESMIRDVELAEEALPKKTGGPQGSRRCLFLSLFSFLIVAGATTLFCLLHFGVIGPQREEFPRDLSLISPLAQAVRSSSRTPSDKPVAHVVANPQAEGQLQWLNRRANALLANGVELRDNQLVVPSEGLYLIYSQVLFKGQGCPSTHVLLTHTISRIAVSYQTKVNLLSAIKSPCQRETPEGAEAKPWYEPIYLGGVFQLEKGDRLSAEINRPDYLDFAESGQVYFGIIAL
Cytochrome P450 3A4 (Homo sapiens), sequence (P08684 whole entry, looked up): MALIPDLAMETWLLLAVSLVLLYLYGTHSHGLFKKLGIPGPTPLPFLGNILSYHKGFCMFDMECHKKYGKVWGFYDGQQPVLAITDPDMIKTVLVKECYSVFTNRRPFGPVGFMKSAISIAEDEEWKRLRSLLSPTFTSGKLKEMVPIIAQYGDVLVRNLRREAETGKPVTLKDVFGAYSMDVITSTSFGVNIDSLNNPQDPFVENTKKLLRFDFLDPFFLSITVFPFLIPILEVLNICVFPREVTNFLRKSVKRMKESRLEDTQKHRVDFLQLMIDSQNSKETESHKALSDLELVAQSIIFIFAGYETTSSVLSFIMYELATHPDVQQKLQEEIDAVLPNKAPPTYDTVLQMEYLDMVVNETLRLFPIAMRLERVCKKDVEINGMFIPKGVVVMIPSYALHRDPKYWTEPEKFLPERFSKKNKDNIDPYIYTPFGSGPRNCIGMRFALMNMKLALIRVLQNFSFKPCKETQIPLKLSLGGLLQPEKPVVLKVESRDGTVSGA

With `Nc1ccc(-c2ccc(N)c(O)c2)cc1O`, the Potency in assay [1] was 32.3 µM (active). Further, in assay [2], the activity change, negative = cytotoxicity was -88.2% (active). Moreover, the Potency entry in [3], in [5], in [6], in assay [8] and in assay [9] was “inactive” each time. Further, the result in [4] and in assay [10] was inactive. Moreover, the activation in assay [7] is 2.61%.
Consider `CC(=O)CC(=O)Nc1ccccc1`, for which the activity change, negative = cytotoxicity in assay [2] is -3.89%. In addition, the molecule was called inactive in assay [11], in assay [14], in assay [15] and in assay [10]. Also, the Potency entry in assay [12], in [13], in assay [5], in assay [6], in assay [16] and in assay [18] was “inactive” each time. Moreover, in assay [9], the Potency entry was “inactive”. The activation in [17] was -0.0343% and 0.349%.
Consider `Oc1cc(Cl)cc(Cl)c1Cl`, for which, in assay [2], the activity change, negative = cytotoxicity is -14.4%. In addition, the Potency entry in assay [19], in [3], in assay [12], in assay [13], in assay [20] and in assay [5] was “inactive” throughout. Further, the Potency result in assay [6] and in assay [9] was “inactive” throughout. Also, the outcome in assay [4] and in assay [10] was inactive.
Turning to `COc1ccc(C)cc1N`, the Potency in assay [1] is above 92 µM. Also, the Potency entry in assay [19], in [3], in assay [20], in [5], in [6] and in assay [16] was “inactive” in each case. Also, the Potency result in assay [18], in assay [8] and in assay [9] was “inactive” each time. In addition, the molecule was classed as inactive in assay [11], in [4], in assay [14], in assay [15] and in assay [10]. Also, the activation in assay [7] was -5.11%; in assay [17] it was -0.459%.
With `Cc1ccc(O)c(N)c1`, in assay [2], the activity change, negative = cytotoxicity is -124% (active). The Potency result in assay [3], in assay [12], in assay [20] and in assay [9] was “inactive” each time. In [14], the result was inactive. The Potency in assay [16] is 16.8 µM (active). The activation in [7] was 2.36%.
For the molecule `CCOc1ccc2nc(N)sc2c1`, the activity change, negative = cytotoxicity in assay [2] is -15.3%. Also, the outcome in assay [11], in assay [4] and in assay [15] was inactive. Further, the Potency entry in [20] and in [9] was “inactive” each time. The activation in [7] was -1.71%; in [17] it was -0.893%.
